Vaccinia pol inh: vaccinia E9 polymerase processive synthesis inhibitors, primary screen, biochemical, absorbance; normalized absorbance, % (test concentration not listed); in vitro processive DNA synthesis, absorbance read-out; active compounds read low; hit rate 0.94% among 46,000; in the data active = normalized absorbance mostly below about 85%, no sharp cut-off; inactive = mostly above about 86%
Active calls of the source: *. Only a selection was taken, and hits are over-represented in it overall.

Cc1cc(C)nc(NC(=O)c2c(C)nc3sccn23)c1 was read as Vaccinia pol inh 107.5.
CC(C)C(C(=O)O)N1C(=O)/C(=C/c2ccccc2)SC1=S (configuration not stated) was read as Vaccinia pol inh 83.0*.
For CCOC(=O)c1cc(-c2ccccc2)n(CCC(=O)O)c1C the results were Vaccinia pol inh 88.3.
CN(CC(O)COc1ccc(Br)cc1)C1CCCCC1 (configuration not stated) was read as Vaccinia pol inh 100.1.
Screening CN(C)c1ccc(C(=C2C=CC(=[N+](C)C)C=C2)c2ccc(N(C)C)cc2)cc1 returned Vaccinia pol inh 49.3*.
COC(=O)c1ccc(Nc2ccccc2)cc1 was read as Vaccinia pol inh 102.1.
CC(C)CCNC(=O)c1cc2c(=O)oc3ccccc3c2s1 was read as Vaccinia pol inh 96.1.
CC1CN(C(=O)c2ccc(N)cc2)CC(C)O1 (configuration not stated) was read as Vaccinia pol inh 104.3.
For CCN(CC)CC(O)Cn1c2ccccc2c2ccccc21 (configuration not stated) (tested in a mixture with another compound) the results were Vaccinia pol inh 76.2*.
For Cc1c2c(cc3c4c(c(=O)oc13)CCCC4)CN(CCc1ccc(F)cc1)CO2 the results were Vaccinia pol inh 105.9.
COC(=O)c1cc(=O)n2c(c1C(=O)c1ccc(Cl)cc1)SCC2 was read as Vaccinia pol inh 98.1.
Screening Clc1ccc(Cn2c(/N=C/c3ccc4c(c3)OCO4)nc3ccccc32)cc1 returned Vaccinia pol inh 99.7.
Screening CCC(C)NC(=O)c1c(-c2c(F)cccc2Cl)noc1C (configuration not stated) returned Vaccinia pol inh 101.5.
Screening COC(=O)c1ccsc1N1C(=O)c2ccccc2C1=O returned Vaccinia pol inh 102.2.
Cc1ccc(N)c(C(O)(C(F)(F)F)C(F)(F)F)c1 was read as Vaccinia pol inh 102.3.
Screening CCCCn1c(N)c(C#N)c2nc3ccccc3nc21 returned Vaccinia pol inh 94.6.
For CN=C1c2c(C)c3cc(OC)ccc3n2CCN1C the results were Vaccinia pol inh 49.5*.
Cc1c(C)n(CC(O)CNC2CCCC2)c2ccccc12 (configuration not stated) was read as Vaccinia pol inh 97.0.
CCC(CC)C(=O)NCc1ccc2[nH]c3c(c2c1)CCCC3 was read as Vaccinia pol inh 98.1.
For CCCn1cnc2cc(NCc3ccccc3O)ccc21 the results were Vaccinia pol inh 99.1.
For COc1ccc(C2C=C(c3ccc(F)cc3)NC(=S)N2)cc1OC (configuration not stated) the results were Vaccinia pol inh 101.0.
For Cc1ccc(Sc2cn[nH]c2C)cc1 the results were Vaccinia pol inh 72.9*.
c1cc[n+](C[n+]2ccccc2)cc1 was read as Vaccinia pol inh 103.4.
`O=C(CSC1=NCCc2ccccc21)c1ccccc1Cl` gave Vaccinia pol inh 87.0.
For CCOC(=O)c1cnn(-c2ccccn2)c1N the results were Vaccinia pol inh 101.4.
CCN1C(=O)C(C(=O)N(Cc2ccccc2)Cc2ccccc2)C2CC1(C)Oc1ccccc12 (configuration not stated) was read as Vaccinia pol inh 100.0.
COc1ccc(-c2n[nH]c(C(F)(F)F)c2-c2cnn(-c3ccccc3)c2)c(O)c1C was read as Vaccinia pol inh 93.9.
Screening CCN1/C(=C/c2scc[n+]2C)C=C(C)c2cc(OC)c3ccccc3c21 returned Vaccinia pol inh 27.0*.
Screening COc1cccc(C=Nc2cccc(C(=O)O)c2C)c1O returned Vaccinia pol inh 93.6.
Cc1nc2c(C(=O)NCc3ccccc3)c[nH]n2c(=O)c1Cl was read as Vaccinia pol inh 83.2.
Screening CN1c2ccccc2C(=O)/C(=C\Nc2ncccn2)S1(=O)=O returned Vaccinia pol inh 107.9.
Screening O=C(COc1ccccc1)Nc1ccccc1-c1nc2ccccc2o1 returned Vaccinia pol inh 100.7.
Screening CN(C)c1ccc(C(=O)OCC(=O)NC2CC2)cc1 returned Vaccinia pol inh 106.6.
O=C1c2ccccc2-c2onc3c(Br)cc(N4CCCCC4)c1c23 was read as Vaccinia pol inh 73.3*.
`O=C(O)CN1C(=O)/C(=C/c2ccccc2)SC1=S` gave Vaccinia pol inh 90.0.
For CCN(CC)CCOCCOC(=O)C1(c2ccccc2)CCCC1 the results were Vaccinia pol inh 99.9.
Screening CCOC(=O)c1cccc2c1-c1ccccc1/C2=N/O returned Vaccinia pol inh 93.8.
`S=C(NCc1ccc2[nH]c3c(c2c1)CCCC3)Nc1ccccc1` gave Vaccinia pol inh 102.9.
Screening COc1cccc2sc(=NC(=O)C3CCCCC3)n(C)c12 returned Vaccinia pol inh 101.0.
Cc1ccc(Sc2cnc3ccccc3n2)cc1 was read as Vaccinia pol inh 118.7.
Cc1c(C)n(CC(O)CNC2CCCCC2)c2ccccc12 (configuration not stated) was read as Vaccinia pol inh 99.9.
Screening CCN1C(=O)C(=Cc2ccc(N3CCOCC3)cc2OC)C(=O)N(CC)C1=S returned Vaccinia pol inh 101.6.
For CN(CC(O)Cn1c2ccccc2c2ccccc21)S(C)(=O)=O (configuration not stated) the results were Vaccinia pol inh 109.4.
COc1ccc2c(c1OC)CN1CCc3cc4c(cc3C1C2)OCO4 (configuration not stated) was read as Vaccinia pol inh 99.9.
CNC(=O)COc1ccc(NC(=O)CCn2nc(-c3ccc(Cl)cc3)c3ccccc3c2=O)cc1 was read as Vaccinia pol inh 100.3.
Screening O=C(Oc1ccc2ccccc2c1)c1ccccc1Cl returned Vaccinia pol inh 100.3.
For Cc1nc(NCc2ccccn2)c2ccccc2n1 the results were Vaccinia pol inh 50.6*.
Cc1ccc(CN2COc3c(Cl)cc4c(C)c(C)c(=O)oc4c3C2)cc1 was read as Vaccinia pol inh 69.4*.
Screening Cc1nn(-c2ccccc2)c2sc(C(=O)O)cc12 returned Vaccinia pol inh 98.2.
Screening Oc1c(Cl)cc(Cl)cc1Sc1cc(Cl)cc(Cl)c1O returned Vaccinia pol inh 60.2*.
O=C(O)CCCc1c(-[n+]2ccccc2)[nH]c2ccccc12 was read as Vaccinia pol inh 102.3.
`COC(=O)CNC(=O)c1cc(OC)c(OC)c(OC)c1` gave Vaccinia pol inh 99.1.
O=C(Nc1nc2ccccc2s1)c1ccccc1 was read as Vaccinia pol inh 101.4.
CCN1/C(=C/c2ccc3ccccc3[n+]2CC)Sc2cc(NC(C)=O)ccc21 was read as Vaccinia pol inh 39.2*.
For COC(Cn1c(SCc2ccc(Cl)cc2)nnc1-c1ccccc1)OC the results were Vaccinia pol inh 100.8.
`COC(=O)c1cccc(NC(N)=S)c1` gave Vaccinia pol inh 97.3.
C=C1c2c(Cl)ccc(O)c2C(O)=C2C(=O)[C@]3(O)C(O)=C(C(N)=O)C(=O)[C@@H](N(C)C)[C@@H]3[C@@H](O)[C@H]12 was read as Vaccinia pol inh 100.7.
For COc1ccc2[nH]c3nc(=S)[nH]nc3c2c1 the results were Vaccinia pol inh 100.8.
Screening O=C(O)c1c2ccccc2cc2ccccc12 returned Vaccinia pol inh 99.6.
Screening Cc1ccc(CSCCC(=O)O)cc1 returned Vaccinia pol inh 92.8.
Screening Cc1nc2ccc(CO)cc2s1 returned Vaccinia pol inh 97.6.
Screening O=C(O)CSc1ncnc2scc(-c3ccc(Br)cc3)c12 returned Vaccinia pol inh 67.6*.
For CCCC(=O)Nc1nnc(SCC(=O)Nc2ccc(C)cc2C)s1 the results were Vaccinia pol inh 102.0.
Cc1sc2c(c1C)c(=O)nc1scc(CC(=O)NCCO)n12 was read as Vaccinia pol inh 82.0.
`COC(=O)[C@@]1(O)CC2OC1(C)n1c3ccccc3c3c4c(c5c6ccccc6n2c5c31)C(=O)NC4` (some centres not stated) gave Vaccinia pol inh 98.1.
For CSC1=NC(=O)/C(=C\c2cccc3ccccc23)S1 the results were Vaccinia pol inh 72.6*.
Screening O=C1CCC(=O)N1Nc1nc2ccccc2c2nc(-c3ccccc3)nn12 returned Vaccinia pol inh 97.5.
